# Laboratory results taken from the supplement of paper PMC4466140.
# Legend:
# Assay in all cases: SPOT peptide array binding signal intensity (averaged, normalized) (arbitrary units (background-subtracted, floor 0; scale differs between SH3 domains)); higher = stronger binding of the SH3 domain to the peptide
# AgAbp1 = target: AgAbp1
# Summary of the method: (§1)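 To measure binding, SH3 domains from four yeast species were fused to GST, expressed in E. coli BL21(DE3) and purified on glutathione Sepharose. Each domain was incubated at 10 μg/ml overnight at 4°C on cellulose membranes with synthetic 15-mer peptides whose cysteines were replaced by serines. Anti-GST antibody, an HRP anti-mouse secondary and luminol were used for detection, and images were quantified with Genespotter. Reported binding signal is normalized, background-subtracted spot intensity averaged over replicates, in arbitrary units that differ between domains.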
# AgBbc1 = target: AgBbc1
# Summary of the method: as §1
# AgBem1-D1 = target: AgBem1-D1
# Summary of the method: as §1
# AgBzz1-D1 = target: AgBzz1-D1
# Summary of the method: as §1
# AgBzz1-D2 = target: AgBzz1-D2
# Summary of the method: as §1
# AgCyk3 = target: AgCyk3
# Summary of the method: as §1
# AgFus1 = target: AgFus1
# Summary of the method: as §1
# AgHof1 = target: AgHof1
# Summary of the method: as §1
# AgHse1 = target: AgHse1
# Summary of the method: as §1
# AgLsb1 = target: AgLsb1
# Summary of the method: as §1
# AgLsb4 = target: AgLsb4
# Summary of the method: as §1
# AgMyo5 = target: AgMyo5
# Summary of the method: as §1
# AgNbp2 = target: AgNbp2
# Summary of the method: as §1
# AgRvs167 = target: AgRvs167
# Summary of the method: as §1
# AgSho1 = target: AgSho1
# Summary of the method: as §1
# AgSla1-D1-D2 = target: AgSla1-D1-D2
# Summary of the method: as §1
# AgSla1-D3 = target: AgSla1-D3
# Summary of the method: as §1
# CaAbp1-D1 = target: CaAbp1-D1
# Summary of the method: as §1
# CaAbp1-D2 = target: CaAbp1-D2
# Summary of the method: as §1
# CaBbc1 = target: CaBbc1
# Summary of the method: as §1
# CaBem1-D1 = target: CaBem1-D1
# Summary of the method: as §1
# CaBzz1-D1 = target: CaBzz1-D1
# Summary of the method: as §1
# CaBzz1-D2 = target: CaBzz1-D2
# Summary of the method: as §1
# CaCyk3 = target: CaCyk3
# Summary of the method: as §1
# CaFus1 = target: CaFus1
# Summary of the method: as §1
# CaHof1 = target: CaHof1
# Summary of the method: as §1
# CaHse1 = target: CaHse1
# Summary of the method: as §1
# CaLsb1 = target: CaLsb1
# Summary of the method: as §1
# CaLsb4 = target: CaLsb4
# Summary of the method: as §1
# CaMyo5 = target: CaMyo5
# Summary of the method: as §1
# CaNbp2 = target: CaNbp2
# Summary of the method: as §1
# CaRvs167 = target: CaRvs167
# Summary of the method: as §1
# CaRvs167-3 = target: CaRvs167-3
# Summary of the method: as §1
# CaSho1 = target: CaSho1
# Summary of the method: as §1
# CaSla1-D1-D2 = target: CaSla1-D1-D2
# Summary of the method: as §1
# CaSla1-D3 = target: CaSla1-D3
# Summary of the method: as §1
# ScAbp1 = target: ScAbp1
# Summary of the method: as §1
# ScBbc1 = target: ScBbc1
# Summary of the method: as §1
# ScBem1-D1 = target: ScBem1-D1
# Summary of the method: as §1
# ScBzz1-D1 = target: ScBzz1-D1
# Summary of the method: as §1
# ScBzz1-D2 = target: ScBzz1-D2
# Summary of the method: as §1
# ScCyk3 = target: ScCyk3
# Summary of the method: as §1
# ScFus1 = target: ScFus1
# Summary of the method: as §1
# ScHof1 = target: ScHof1
# Summary of the method: as §1
# ScHse1 = target: ScHse1
# Summary of the method: as §1
# ScLsb1 = target: ScLsb1
# Summary of the method: as §1
# ScLsb2 = target: ScLsb2
# Summary of the method: as §1
# ScLsb3 = target: ScLsb3
# Summary of the method: as §1
# ScLsb4 = target: ScLsb4
# Summary of the method: as §1
# ScMyo3 = target: ScMyo3
# Summary of the method: as §1
# ScMyo5 = target: ScMyo5
# Summary of the method: as §1
# ScNbp2 = target: ScNbp2
# Summary of the method: as §1
# ScPex13 = target: ScPex13
# Summary of the method: as §1
# ScRvs167 = target: ScRvs167
# Summary of the method: as §1
# ScSho1 = target: ScSho1
# Summary of the method: as §1
# ScSla1-D1-D2 = target: ScSla1-D1-D2
# Summary of the method: as §1
# ScSla1-D3 = target: ScSla1-D3
# Summary of the method: as §1
# SpAbp1-D1 = target: SpAbp1-D1
# Summary of the method: as §1
# SpBbc1 = target: SpBbc1
# Summary of the method: as §1
# SpBzz1-D1 = target: SpBzz1-D1
# Summary of the method: as §1
# SpBzz1-D2 = target: SpBzz1-D2
# Summary of the method: as §1
# SpCyk3 = target: SpCyk3
# Summary of the method: as §1
# SpHof1 = target: SpHof1
# Summary of the method: as §1
# SpHof1-2 = target: SpHof1-2
# Summary of the method: as §1
# SpHof1-3 = target: SpHof1-3
# Summary of the method: as §1
# SpHse1 = target: SpHse1
# Summary of the method: as §1
# SpLsb1 = target: SpLsb1
# Summary of the method: as §1
# SpLsb4 = target: SpLsb4
# Summary of the method: as §1
# SpMyo1 = target: SpMyo1
# Summary of the method: as §1
# SpNbp2 = target: SpNbp2
# Summary of the method: as §1
# SpPex13 = target: SpPex13
# Summary of the method: as §1
# SpRvs167 = target: SpRvs167
# Summary of the method: as §1
# SpSla1-D1-D2 = target: SpSla1-D1-D2
# Summary of the method: as §1
# SpSla1-D3 = target: SpSla1-D3
# Summary of the method: as §1
binder,measurement,setting,value
RNNRPVPPPPPMRTT,SPOT peptide array binding signal intensity,AgAbp1,9
same,SPOT peptide array binding signal intensity,AgBbc1,519
same,SPOT peptide array binding signal intensity,AgBem1-D1,129
same,SPOT peptide array binding signal intensity,AgBzz1-D1,232
same,SPOT peptide array binding signal intensity,AgBzz1-D2,117
same,SPOT peptide array binding signal intensity,AgCyk3,15
same,SPOT peptide array binding signal intensity,AgFus1,11
same,SPOT peptide array binding signal intensity,AgHof1,95.5
same,SPOT peptide array binding signal intensity,AgHse1,23
same,SPOT peptide array binding signal intensity,AgLsb1,27
same,SPOT peptide array binding signal intensity,AgLsb4,131
same,SPOT peptide array binding signal intensity,AgMyo5,72.2
same,SPOT peptide array binding signal intensity,AgNbp2,59.5
same,SPOT peptide array binding signal intensity,AgRvs167,76.8
same,SPOT peptide array binding signal intensity,AgSho1,5
same,SPOT peptide array binding signal intensity,AgSla1-D1-D2,6
same,SPOT peptide array binding signal intensity,AgSla1-D3,21.5
same,SPOT peptide array binding signal intensity,CaAbp1-D1,53.5
same,SPOT peptide array binding signal intensity,CaAbp1-D2,11
same,SPOT peptide array binding signal intensity,CaBbc1,724
same,SPOT peptide array binding signal intensity,CaBem1-D1,108
same,SPOT peptide array binding signal intensity,CaBzz1-D1,5240
same,SPOT peptide array binding signal intensity,CaBzz1-D2,1310
same,SPOT peptide array binding signal intensity,CaCyk3,247
same,SPOT peptide array binding signal intensity,CaFus1,69
same,SPOT peptide array binding signal intensity,CaHof1,9.5
same,SPOT peptide array binding signal intensity,CaHse1,3
same,SPOT peptide array binding signal intensity,CaLsb1,2
same,SPOT peptide array binding signal intensity,CaLsb4,541
same,SPOT peptide array binding signal intensity,CaMyo5,34
same,SPOT peptide array binding signal intensity,CaNbp2,312
same,SPOT peptide array binding signal intensity,CaRvs167,392
same,SPOT peptide array binding signal intensity,CaRvs167-3,1
same,SPOT peptide array binding signal intensity,CaSho1,17
same,SPOT peptide array binding signal intensity,CaSla1-D1-D2,1140
same,SPOT peptide array binding signal intensity,CaSla1-D3,187
same,SPOT peptide array binding signal intensity,ScAbp1,10.5
same,SPOT peptide array binding signal intensity,ScBbc1,58
same,SPOT peptide array binding signal intensity,ScBem1-D1,4
same,SPOT peptide array binding signal intensity,ScBzz1-D1,453
same,SPOT peptide array binding signal intensity,ScBzz1-D2,113
same,SPOT peptide array binding signal intensity,ScCyk3,2.5
same,SPOT peptide array binding signal intensity,ScFus1,2.5
same,SPOT peptide array binding signal intensity,ScHof1,21
same,SPOT peptide array binding signal intensity,ScHse1,49.5
same,SPOT peptide array binding signal intensity,ScLsb1,27
same,SPOT peptide array binding signal intensity,ScLsb2,13.5
same,SPOT peptide array binding signal intensity,ScLsb3,1090
same,SPOT peptide array binding signal intensity,ScLsb4,500
same,SPOT peptide array binding signal intensity,ScMyo3,425
same,SPOT peptide array binding signal intensity,ScMyo5,156
same,SPOT peptide array binding signal intensity,ScNbp2,622
same,SPOT peptide array binding signal intensity,ScPex13,1210
same,SPOT peptide array binding signal intensity,ScRvs167,2320
same,SPOT peptide array binding signal intensity,ScSho1,99
same,SPOT peptide array binding signal intensity,ScSla1-D1-D2,1300
same,SPOT peptide array binding signal intensity,ScSla1-D3,56.5
same,SPOT peptide array binding signal intensity,SpAbp1-D1,15.5
same,SPOT peptide array binding signal intensity,SpBbc1,41
same,SPOT peptide array binding signal intensity,SpBzz1-D1,2280
same,SPOT peptide array binding signal intensity,SpBzz1-D2,28.8
same,SPOT peptide array binding signal intensity,SpCyk3,23
same,SPOT peptide array binding signal intensity,SpHof1,22.8
same,SPOT peptide array binding signal intensity,SpHof1-2,24.8
same,SPOT peptide array binding signal intensity,SpHof1-3,98.2
same,SPOT peptide array binding signal intensity,SpHse1,52
same,SPOT peptide array binding signal intensity,SpLsb1,44.2
same,SPOT peptide array binding signal intensity,SpLsb4,1450
same,SPOT peptide array binding signal intensity,SpMyo1,662
same,SPOT peptide array binding signal intensity,SpNbp2,8.5
same,SPOT peptide array binding signal intensity,SpPex13,19.5
same,SPOT peptide array binding signal intensity,SpRvs167,1030
same,SPOT peptide array binding signal intensity,SpSla1-D1-D2,134
same,SPOT peptide array binding signal intensity,SpSla1-D3,7
PPPPPPPPPPPLPQS,SPOT peptide array binding signal intensity,AgAbp1,9
same,SPOT peptide array binding signal intensity,AgBbc1,0.5
same,SPOT peptide array binding signal intensity,AgBem1-D1,28
same,SPOT peptide array binding signal intensity,AgBzz1-D1,5
same,SPOT peptide array binding signal intensity,AgBzz1-D2,1
same,SPOT peptide array binding signal intensity,AgCyk3,2
same,SPOT peptide array binding signal intensity,AgFus1,≤ 0
same,SPOT peptide array binding signal intensity,AgHof1,228
same,SPOT peptide array binding signal intensity,AgHse1,≤ 0
same,SPOT peptide array binding signal intensity,AgLsb1,≤ 0
same,SPOT peptide array binding signal intensity,AgLsb4,≤ 0
same,SPOT peptide array binding signal intensity,AgMyo5,688
same,SPOT peptide array binding signal intensity,AgNbp2,2
same,SPOT peptide array binding signal intensity,AgRvs167,4.67
same,SPOT peptide array binding signal intensity,AgSho1,≤ 0
same,SPOT peptide array binding signal intensity,AgSla1-D1-D2,≤ 0
same,SPOT peptide array binding signal intensity,AgSla1-D3,0.5
same,SPOT peptide array binding signal intensity,CaAbp1-D1,4.5
same,SPOT peptide array binding signal intensity,CaAbp1-D2,3
same,SPOT peptide array binding signal intensity,CaBbc1,≤ 0
same,SPOT peptide array binding signal intensity,CaBem1-D1,≤ 0
same,SPOT peptide array binding signal intensity,CaBzz1-D1,1610
same,SPOT peptide array binding signal intensity,CaBzz1-D2,313
same,SPOT peptide array binding signal intensity,CaCyk3,≤ 0
same,SPOT peptide array binding signal intensity,CaFus1,8.5
same,SPOT peptide array binding signal intensity,CaHof1,0.75
same,SPOT peptide array binding signal intensity,CaHse1,11.2
same,SPOT peptide array binding signal intensity,CaLsb1,2.25
same,SPOT peptide array binding signal intensity,CaLsb4,16
same,SPOT peptide array binding signal intensity,CaMyo5,235
